{
  "source": "PubChem BioAssay (NCI)",
  "note": "This is part of a sample that, as a whole, favours compounds with a hit. Of some 83,000 tested, about 20% had one in any assay.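 Percent growth is the endpoint: 0 to 100 indicates growth inhibition (40 means 60% inhibition), 0 means no net growth, and negative values indicate cell death.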 Unmarked numbers belong to inactive results. The source made the active and inactive calls. The calls were made as follows: active = growth percent below 10; inactive = the rest.",
  "data": [
    {"test_system": "HL-60(TB) leukemia", "test": "NCI-60 one-dose screen, 48 h (100 = growth as untreated, 0 = no growth, -100 = all killed)", "details": "10 µM unless noted", "values": [
      {"molecule": "Cn1c([N+](=O)[O-])cnc1C=C1C(=O)c2ccccc2C1=O", "growth": "4.69% (active)"},
      {"molecule": "O[C@@H]1CCO[C@H](c2ccc3ccccc3c2)C1", "growth": "102%"},
      {"molecule": "Cc1ccccc1Nc1nc2nonc2nc1Nc1cccc(C)c1C", "growth": "69.8%"},
      {"molecule": "Cc1cc(NC(=O)C2c3ccccc3C(=O)N(CC(C)C)C2c2cccs2)no1", "note": "(stereo not drawn)", "growth": "0.0249% (active)"},
      {"molecule": "CC(C)C1=NOC(=O)C1=Cc1cn(-c2ccccc2)nc1-c1ccccc1", "growth": "-45.2% (active)"},
      {"molecule": "O=C1NC2(Nc3ccccc31)C(=O)Nc1c(Cl)cc(Cl)cc12", "note": "(stereo not drawn)", "growth": "106%"},
      {"molecule": "COC(=O)[C@H]1CCCN1C(=O)[C@H]1CCCN1C(=O)[C@@H](Cc1c[nH]c2ccccc12)NC(=S)Nc1cc(C(F)(F)F)cc(C(F)(F)F)c1", "growth": "31.2%"},
      {"molecule": "CC1(C)CC[C@]2(C(=O)OC(=O)[C@]34CCC(C)(C)C[C@@H]3C3=CC[C@@H]5[C@@]6(C)CCC(=O)C(C)(C)[C@@H]6CC[C@@]5(C)[C@]3(C)CC4)CC[C@]3(C)C(=CC[C@@H]4[C@@]5(C)CCC(=O)C(C)(C)[C@@H]5CC[C@]43C)[C@H]2C1", "growth": "6.37% [100 µM] (active)"},
      {"molecule": "NC1C(N)C(N)C1N", "note": "(stereo not drawn)", "growth": "93.8%"},
      {"molecule": "CCOc1ccc(NC(=O)Nc2ccc(OCC)cc2)cc1", "growth": "96.7%"},
      {"molecule": "Fc1cc(-c2nnc3n2NC(=Nc2ccc(Cl)cc2)CS3)c(Cl)cc1Cl", "growth": "94.1%"},
      {"molecule": "Cc1nc2ccccc2c(=O)n1-c1cccc(OCc2cn(-c3cccc(O)c3)nn2)c1", "growth": "101%"},
      {"molecule": "Cc1ccc2c(c1)=C/C(=C\\c1cc(-c3ccccc3)oc1O)C(=O)N=2", "growth": "98%"}
    ]}
  ]
}
